Test results as given in the supplement of paper PMC9135407.
Where “and” joins values, the source holds several entries; their conditions need not be identical. Identical values can stand only once. Counter-ions that a name gives are not always drawn. The campaign covered roughly 5,800 compounds. About 620 (11%) showed activity. Shown is part of a subset that was picked to be rich in actives. A number with no mark means an inactive call.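 The calls were made as follows: active = score above a cut-off or among the top three wells of a plate; in these data no inactive exceeds 0.85.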

Test system: primary human hepatic stellate cells (donor 1)
Test: scaled lipid accumulation score (0 = DMSO-like, 1 = nortriptyline-like); higher = stronger HSC inactivation (lipid re-accumulation), active = hit call of the paper
Conditions: 48 h
[1] = library stock concentration: 10 mM
[2] = library stock concentration: 1 mM
[3] = library stock concentration: 3.33 mM
[4] = library stock concentration: 80 uM
[5] = library stock concentration: 400 uM
[6] = library stock concentration: 2 mM

How did the “scaled lipid accumulation score” value (library stock concentration: 9.3 mM) turn out when O=NN(CCCl)C(=O)NCCCl [Carmustine] was run?
The value was at most 0.

What about the “scaled lipid accumulation score” value [1] of the same molecule?
Its value is at most 0.

Which “scaled lipid accumulation score” value [1] does the source give for C[N+](C)(C)CCO.[Br-] [Choline bromide] here?
The value was at most 0.

CC(C)C[C@@H]1NC(=O)[C@H](CCCN)NC(=O)[C@H](C(C)C)NC(=O)[C@H](Cc2ccc(O)cc2)N[C@@H](CCC(=O)O)C(=O)N[C@@H](CC(N)=O)C(=O)[C@@H](Cc2ccccc2)NC(=O)[C@H](Cc2ccccc2)NC(=O)[C@@H]2CCCN2C(=O)[C@@H](Cc2ccccc2)NC1=O [Tyrothricin] was tested. Which “scaled lipid accumulation score” value (library stock concentration: 1.6 mM) did it give?
Its value is at most 0.

And the “scaled lipid accumulation score” value [1]?
Its value is at most 0.

COC(=O)CCCCCCC1C(O)CC(O)C1CCC(O)CSc1ccccc1F (configuration not stated) was tested. Which “scaled lipid accumulation score” value [2] did it give?
The value was at most 0.

Which results are given for CC(=O)O/N=C1\C(=O)N(Cc2cc(Cl)ccc2Cl)c2ccc(Cl)cc21?
scaled lipid accumulation score [3]: ≤ -0.009; scaled lipid accumulation score [1]: ≤ 0

With NC(C(=O)O)c1cc(O)cc(O)c1 (racemic) as the molecule, how does the “scaled lipid accumulation score” value [1] read?
Its value is 0.017.

Which results are given for C[C@H](O)[C@H](O)[C@@H](O)[C@@H](O)C=O [L-(+)-Rhamnose Monohydrate]?
scaled lipid accumulation score [3]: ≤ 0; scaled lipid accumulation score [1]: ≤ 0

For CC(C)Nc1cccnc1N1CCN(C(=O)c2cc3cc(NS(C)(=O)=O)ccc3[nH]2)CC1 [Delavirdine mesylate], which “scaled lipid accumulation score” value (library stock concentration: 4.4 mM) is on record?
The value was at most -0.006.

COc1cc(Nc2ncc(F)c(Nc3ccc4c(n3)N(COP(=O)(O)O)C(=O)C(C)(C)O4)n2)cc(OC)c1OC [Fostamatinib (R788)] [listing 1 of 2 here] was tested. Which “scaled lipid accumulation score” value [1] did it give?
The value was 1.01 (active).

With C=CC(=O)Nc1cccc(Nc2nc(Nc3ccc(OCCOC)cc3)ncc2F)c1 [Spebrutinib] as the molecule, how does the “scaled lipid accumulation score” value [4] read?
Its value is at most -0.001.

What about the “scaled lipid accumulation score” value [5] of the same molecule?
Its value is at most -0.001.

What about the “scaled lipid accumulation score” value [6] of the same molecule?
Its value is at most -0.001.

What about the “scaled lipid accumulation score” value [1] of the same molecule?
Its value is 0.202.

How did the “scaled lipid accumulation score” value [3] turn out when C=CC(=O)Nc1cccc(Nc2nc(Nc3ccc(OCCOC)cc3)ncc2F)c1 was run?
Its value is at most -0.009.

And the “scaled lipid accumulation score” value [1]?
The value was 0.576.

COc1cc(Nc2ncc3c(n2)-c2ccc(Cl)cc2C(c2c(F)cccc2OC)=NC3)ccc1C(=O)O [Alisertib (MLN8237)] was tested. Which “scaled lipid accumulation score” value [3] did it give?
The value was at most 0.

What about the “scaled lipid accumulation score” value [1] of the same molecule?
The value was at most 0.

COc1cc(Nc2ncc(F)c(Nc3ccc4c(n3)NC(=O)C(C)(C)O4)n2)cc(OC)c1OC.O=S(=O)(O)c1ccccc1 was tested. Which “scaled lipid accumulation score” value [1] did it give?
Its value is 0.882 (active).

COc1cc(Nc2ncc3ccn(-c4cccc(CCC#N)c4)c3n2)cc(OC)c1OC [Keratinocyte Differentiation Inducer] was tested. Which “scaled lipid accumulation score” value [3] did it give?
The value was 0.501 and ≤ 0.

COc1cc(Nc2ncc(F)c(Nc3ccc4c(n3)NC(=O)C(C)(C)O4)n2)cc(OC)c1OC [listing 1 of 2 here] was tested. Which “scaled lipid accumulation score” value [1] did it give?
Its value is 1.06 (active).

With COc1cc(Nc2ncc(F)c(Nc3ccc4c(n3)NC(=O)C(C)(C)O4)n2)cc(OC)c1OC [R406 (free base)] as the molecule, how does the “scaled lipid accumulation score” value [3] read?
Its value is 0.918 (active).

And the “scaled lipid accumulation score” value [1]?
Its value is 1.16 (active).

Which “scaled lipid accumulation score” value [4] does the source give for COc1cc(Nc2ncc(F)c(Nc3ccc4c(n3)NC(=O)C(C)(C)O4)n2)cc(OC)c1OC [listing 2 of 2 here] here?
Its value is at most 0.

What about the “scaled lipid accumulation score” value [5] of the same molecule?
Its value is 0.072.

And the “scaled lipid accumulation score” value [6]?
Its value is 0.159.

And the “scaled lipid accumulation score” value [3]?
Its value is 0.03.

How did the “scaled lipid accumulation score” value [3] turn out when COc1cc(Nc2ncc(F)c(Nc3ccc4c(n3)N(COP(=O)(O)O)C(=O)C(C)(C)O4)n2)cc(OC)c1OC [Fostamatinib (R788)] [listing 2 of 2 here] was run?
Its value is 0.198.

Which “scaled lipid accumulation score” value [4] does the source give for COc1cc(Nc2ncc3c(n2)-c2ccc(Cl)cc2C(c2c(F)cccc2OC)=NC3)ccc1C(=O)O [Alisertib] here?
Its value is at most 0.

What about the “scaled lipid accumulation score” value [5] of the same molecule?
Its value is at most 0.

What about the “scaled lipid accumulation score” value [6] of the same molecule?
Its value is at most 0.

And the “scaled lipid accumulation score” value [1]?
Its value is at most 0.

For CCCC(CCC)C(=O)O[C@H]1C[C@H]2CC[C@@H](C1)[N+]2(C)C [Anisotropine methyl bromide], which “scaled lipid accumulation score” value [1] is on record?
The value was 0.296.

How did the “scaled lipid accumulation score” value [1] turn out when OC[C@H]1O[C@H](O[C@H]2[C@H](O)[C@@H](O)C(O)O[C@@H]2CO)[C@H](O)[C@@H](O)[C@@H]1O (some centres not stated) was run?
Its value is at most 0.

Which “scaled lipid accumulation score” value [1] does the source give for Nc1nc2c(ccc3ccccc32)s1 here?
Its value is at most 0.

CC1=C(C)C(=O)C(CCCCC#CCCCC#CCO)=C(C)C1=O was tested. Which “scaled lipid accumulation score” value [1] did it give?
Its value is 0.105.

What about the “scaled lipid accumulation score” value (library stock concentration: 15.3 mM) of the same molecule?
Its value is at most -0.012.

How did the “scaled lipid accumulation score” value (library stock concentration: 6.1 mM) turn out when CC1=C(C)C(=O)C(CCCCC#CCCCC#CCO)=C(C)C1=O [Docebenone] was run?
The value was at most -0.006.

O=C(O)CCNc1cc(N2CCc3ccccc3CC2)nc(-c2cccnc2)n1 was tested. Which “scaled lipid accumulation score” value [4] did it give?
The value was at most 0.

And the “scaled lipid accumulation score” value [5]?
Its value is at most 0.

What about the “scaled lipid accumulation score” value [6] of the same molecule?
The value was at most 0.

And the “scaled lipid accumulation score” value [1]?
The value was at most 0.

CC(C)(C)OC(=O)N[C@H]1CCCCC/C=C\[C@@H]2C[C@@]2(C(=O)NS(=O)(=O)C2CC2)NC(=O)[C@@H]2C[C@@H](OC(=O)N3Cc4cccc(F)c4C3)CN2C1=O [Danoprevir (ITMN-191)] was tested. Which “scaled lipid accumulation score” value [3] did it give?
Its value is 0.049.

And the “scaled lipid accumulation score” value [1]?
The value was at most 0.

For CO[C@H]1C[C@@H]2CC[C@@H](C)[C@@](O)(O2)C(=O)C(=O)N2CCCC[C@H]2C(=O)O[C@H]([C@H](C)C[C@@H]2CC[C@@H](O)[C@H](OC)C2)CC(=O)[C@H](C)/C=C(\C)[C@@H](O)[C@@H](OC)C(=O)[C@H](C)C[C@H](C)/C=C/C=C/C=C/1C [Rapamycin (Sirolimus)], which “scaled lipid accumulation score” value [3] is on record?
Its value is 0.037.

And the “scaled lipid accumulation score” value [1]?
Its value is at most 0.

CO[C@H]1C[C@@H]2CC[C@@H](C)[C@@](O)(O2)C(=O)C(=O)N2CCCC[C@H]2C(=O)O[C@H]([C@H](C)C[C@@H]2CC[C@@H](O)[C@H](OC)C2)CC(=O)[C@H](C)/C=C(\C)[C@@H](O)[C@@H](OC)C(=O)[C@H](C)C[C@H](C)/C=C/C=C/C=C/1C [Rapamycin] was tested. Which “scaled lipid accumulation score” value [4] did it give?
Its value is at most 0.

What about the “scaled lipid accumulation score” value [5] of the same molecule?
The value was at most 0.

And the “scaled lipid accumulation score” value [2]?
Its value is at most 0.

And the “scaled lipid accumulation score” value [6]?
The value was at most 0.

What about the “scaled lipid accumulation score” value [3] of the same molecule?
The value was at most 0.

And the “scaled lipid accumulation score” value [1]?
The value was at most 0.

Which “scaled lipid accumulation score” value [1] does the source give for O=C1NC(=O)c2c1c(-c1ccccc1)cc1[nH]c3ccc(O)cc3c21 here?
Its value is ≤ -0.055 and ≤ -0.001.

OCCN1CCN(CCCN2c3ccccc3Sc3ccc(C(F)(F)F)cc32)CC1 was tested. Which “scaled lipid accumulation score” value [1] did it give?
Its value is 1.34 (active).

OCCN1CCN(CCCN2c3ccccc3Sc3ccc(C(F)(F)F)cc32)CC1 [Fluphenazine hydrochloride] was tested. Which “scaled lipid accumulation score” value [1] did it give?
The value was 0.407.

What does the source list for OCCN1CCN(CCCN2c3ccccc3Sc3ccc(C(F)(F)F)cc32)CC1 [Fluphenazine dihydrochloride]?
scaled lipid accumulation score: 0.627; scaled lipid accumulation score [1]: ≤ -0.07

How did the “scaled lipid accumulation score” value [3] turn out when CC(C)(O)C1CCC(C)(C2C(O)CC3(C)C4CC(OC5OC(CO)C(O)C(O)C5O)C5C(C)(C)C(OC6OCC(O)C(O)C6O)CCC56CC46CCC23C)O1 (configuration not stated) [Astragaloside A] was run?
The value was 0.019.

What about the “scaled lipid accumulation score” value [1] of the same molecule?
The value was at most 0.
